SKKanGAS inh: SKKanGAS growth inhibition; actives 1.3% (n = 300,000); S. pyogenes SKKanGAS, kanamycin growth, BacTiter-Glo, 6 h; inhibition, % at 7.5 µM;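 active = mean replicate score, as percent of positive control median, at least 50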;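 also: strain carries kanamycin resistance gene driven by streptokinase promoter and grows in 40 µg/ml kanamycin; loss of luminescence reflects streptokinase promoter inhibition or plain growth inhibition; 0% = median of DMSO wells and 100% = positive control at its reference dose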
IDE cell inh: inhibitors of human insulin-degrading enzyme in cells. P14735. HEK cells, FAbetaB cleavage, fluorescence polarization. inhibition, % at 5.59 µM. actives 0.41% (n = 320,000). AID 434962;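 active = percent inhibition above the average of all tested compounds plus 3 SD, set per screening campaign, cut at about 16% in these data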;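 also: IDE supplied by intact live HEK cells; FP after avidin binding of uncleaved biotin substrate so inhibition keeps polarization high; 0% = DMSO wells and 100% = 60 µM reference IDE inhibitor Ii1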
PP1 counter: counter-screen for PP5 inhibitors: inhibitors of human PP1-alpha; AID 2235; P62136; purified PP1alpha, OMFP fluorescence; inhibition, % at 6.7 µM; actives 0.9% (n = 320,000);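 active = inhibition above the mean inhibition of all tested compounds plus 3 SD, computed separately for each screening campaign, cut at about 15% in these data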
Target sequence (P62136 whole entry, looked up): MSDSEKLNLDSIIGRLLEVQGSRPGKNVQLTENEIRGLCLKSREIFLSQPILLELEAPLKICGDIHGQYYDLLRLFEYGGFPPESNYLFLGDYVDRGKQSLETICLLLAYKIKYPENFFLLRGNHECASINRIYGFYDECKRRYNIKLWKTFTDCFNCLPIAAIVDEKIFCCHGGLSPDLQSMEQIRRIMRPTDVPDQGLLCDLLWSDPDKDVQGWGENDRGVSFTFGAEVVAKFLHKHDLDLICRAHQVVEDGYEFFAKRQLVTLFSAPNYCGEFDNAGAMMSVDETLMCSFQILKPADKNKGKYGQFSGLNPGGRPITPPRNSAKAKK
IDE cell activ: activators of human insulin-degrading enzyme in cells; P14735; HEK cells, FAbeta-B cleavage, fluorescence polarization; 0% vehicle, 100% cell-free pure enzyme wells; activation, % at 5.96 µM; actives 0.073% (n = 340,000);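 active = activation above the mean of all tested compounds plus 3 SD, set per screening campaign, cut at about 17% in these data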
Granule exo inh: lytic granule exocytosis inhibition; TALL-104 LAMP-1 surface exposure, flow cytometry; cells stimulated with thapsigargin and PMA; inhibition, % at 10 µM; actives 0.66% (n = 360,000); AID 651702;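 active = inhibition above about 55%, limit read from the data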
PP5 primary: PP5 (human) phosphatase inhibition; P53041; purified PP5c, OMFP substrate fluorescence; inhibition, % at 6.7 µM; actives 0.18% (n = 320,000); AID 1987;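 active = inhibition above the campaign's mean inhibition across all tested compounds plus 3 SD, cut at about 9.5% in these data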;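 also: 0% = DMSO only and 100% = 100 µM cantharidin control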
IDE cell inh cf: cellular human IDE inhibition, confirmation | shares compounds with IDE cell inh | inhibition, % at 5.59 µM | actives 51% (n = 1,200) | HEK cells, FAbetaB cleavage, fluorescence polarization;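 active = mean inhibition across triplicate wells above the cutoff set by the earlier primary insulin-degrading enzyme screen, cut at about 16% in these data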;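 also: 0% = DMSO wells and 100% = 60 µM reference IDE inhibitor Ii1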
HEK293 tox: HEK cell cytotoxicity, counter-screen for IDE inhibitors; shares compounds with IDE cell inh; HEK293 cytotoxicity, ATP luminescence; inhibition, % at 5.59 µM; actives 28% (n = 1,200); in the data active = inhibition above about 22%;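 also: 0% = vehicle wells and 100% = reference cytotoxic drug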
Starred values were filed as active, the others as inactive; . = no result given. A selection: hits, their analogues and other compounds. The true share with any hit is near 2.8%.

SMILES | SKKanGAS inh | IDE cell inh | PP1 counter | IDE cell activ | Granule exo inh | PP5 primary | IDE cell inh cf | HEK293 tox
O=C(CNC(=O)c1sc2ccccc2c1Cl)NCc1cccnc1 | -4 | 19* | -2 | -16 | -1 | 2 | 7 | 9
CCN1C(=O)[C@@H]2Cc3c([nH]c4ccccc34)C(c3ccc(OC)cc3)N2C1=S (stereo not given in full) | 10 | 41* | 5 | -47 | 52 | 5 | 20* | 61*
COc1cccc(NC(=O)COC(=O)/C=C/c2c(C)nn(-c3ccccc3)c2C)c1 | . | 25* | -3 | -17 | 3 | 6 | 21* | 11
COc1cc(/C=C2\SC(=S)N(NC(=O)c3ccncc3)C2=O)ccc1O | 3 | 81* | 5 | -136 | 16 | 3 | 165* | 6
S=c1[nH]nc(-c2cc(-c3ccccc3)n[nH]2)n1/N=C/c1ccccc1 | 1 | 1 | -1 | -3 | 3 | -2 | . | .
COc1cc(/C=N/NC(=O)CSc2ccccn2)ccc1O | 10 | 2 | -2 | 0 | -8 | -2 | . | .
CCN1C(=O)/C(=C/C=C2/Sc3ccccc3N2CCO)SC1=S | 10 | 20* | 0 | -17 | -1 | 1 | 19* | 20
Cc1cccc(C)c1-n1nnnc1C(c1cc2ccccc2o1)N1CCN(C/C=C/c2ccccc2)CC1 (stereo not given) | . | . | . | . | 17 | . | . | .
COc1ccc(NC(=O)c2cccc(S(=O)(=O)NCc3ccccc3)c2)cc1S(N)(=O)=O | . | -3 | -2 | 1 | 2 | 1 | . | .
Cc1ccn(CCC(=O)N2CCCC(CCC(=O)N3CCN(c4ccccn4)CC3)C2)n1 (stereo not given) | 6 | 3 | -3 | -5 | 2 | 0 | . | .
Cc1ccc(N2CC(C(=O)N3CCC(C(=O)Nc4ccc(Br)cc4)CC3)CC2=O)cc1 (stereo not given) | 5 | 17* | -1 | -7 | 4 | 4 | 7 | 12
CCCCNC(=O)CS(=O)Cc1nc(-c2cccc(C)c2)oc1C (stereo not given) | -8 | -1 | 4 | 2 | -10 | 0 | . | .
COc1cccc(C2C(C(=O)c3ccc(C)o3)=C(O)C(=O)N2c2cc(C)on2)c1 (stereo not given) | -6 | -6 | 3 | -1 | 3 | 0 | . | .
CC(=O)N/C(=C\c1ccccc1)C(=O)OCC(=O)NC(=O)c1ccccc1 | -11 | -1 | -6 | 4 | 3 | -1 | . | .
COc1ccc(NC(=O)c2ccc(-c3ccccc3)cc2)cc1S(=O)(=O)N1CCOCC1 | -1 | 22* | -1 | -25 | -2 | -1 | 19* | 61*
O=[N+]([O-])c1ccc(/C=C/C2=NN(c3ccccc3)C(c3ccco3)C2)cc1 (stereo not given) | . | 36* | -3 | -100 | -1 | -4 | 53* | 19
COc1ccc(CC2=CC(=O)c3ccccc3C2=O)cc1 | 66* | 46* | 1 | -28 | 50 | 3 | 35* | 68*
N#CC(C#N)=C1C=CC=CN1/C(=C\c1ccco1)C(=O)c1ccccc1 | . | 4 | 4 | -16 | 45 | 0 | . | .
Cc1cccnc1NC(=O)CNC(=O)COc1ccccc1 | 1 | 10 | -3 | 3 | -1 | 0 | . | .
CCOC(=O)N1CCN(c2ccnc3cc(Cl)ccc23)CC1 | 2 | 37* | 0 | -19 | 5 | 1 | 20* | 12
COCCn1nnnc1C(c1ccc(C)cc1)N1CCN(Cc2ccc3c(c2)OCO3)CC1 (stereo not given) | 2 | . | . | 4 | 0 | . | . | .
Cn1c(N)c(C(=O)COC(=O)COc2ccccc2C#N)c(=O)n(C)c1=O | 12 | 3 | -4 | -1 | 2 | -2 | . | .
COc1ccc(N2CCN(c3nc4c(c(=O)n(C)c(=O)n4C)n3Cc3ccccc3)CC2)cc1 | 29 | 20* | 1 | -3 | -1 | 2 | 5 | 20
Cc1ccc(-c2cc(C(=O)Nc3ccc(S(=O)(=O)Nc4ncccn4)cc3)[nH]n2)c(O)c1C | 5 | 31* | 8 | -26 | 2 | 1 | 20* | 10
COC(=O)c1cc(NC(=O)c2ccc(-c3ccccc3)cc2)ccc1Cl | -7 | 30* | -1 | -19 | 2 | -1 | 9 | 28*
SMILES | SKKanGAS inh | IDE cell inh | PP1 counter | IDE cell activ | Granule exo inh | PP5 primary | IDE cell inh cf | HEK293 tox
C=CCc1cccc(/C=C/c2cc(=O)c3ccccc3[nH]2)c1O | -11 | 17* | -6 | -29 | -3 | 0 | 3 | 11
CCN(CC)c1ccc2cc(-c3nc4ccccc4[nH]3)c(=O)oc2c1 | -5 | 39* | -20 | 25* | 14 | -22 | 26* | 50*
COc1ccc(-c2cc(C(=O)Nc3ccc(OC)c(OC)c3)[nH]n2)c(C)c1 | . | . | . | . | 5 | . | . | .
CCCCn1nnc(NC(=O)c2ccc(-c3ccccc3)cc2)n1 | 12 | 18* | -8 | -12 | -1 | 3 | 7 | 55*
CCC1(c2ccccc2)NC(=O)N(CC(=O)Nc2cccnc2Cl)C1=O (stereo not given) | . | -3 | -1 | 3 | 9 | -1 | . | .
COc1ccc(Cn2cc(CN3CC(N(C)C)CS3(=O)=O)nn2)cc1 (stereo not given) | . | . | . | . | -2 | . | . | .
COc1ccccc1C(=O)Nc1nc2ccccc2s1 | 48 | 6 | -3 | 2 | -6 | 3 | . | .
Cc1ccc(C(=O)N/C(=C\c2ccccc2)C(=O)NCCCn2ccnc2)cc1 | -6 | -4 | -3 | 4 | -1 | -1 | . | .
COc1ccc(NC(=O)c2c(C)nn(Cc3ccccc3)c2Cl)cc1S(=O)(=O)N1CCOCC1 | -9 | 1 | 3 | 4 | 8 | 2 | . | .
Cc1ccc(C)c(N2CCN(S(=O)(=O)c3ccc4[nH]c(=O)ccc4c3)CC2)c1 | -6 | 2 | 12 | -3 | -4 | 1 | . | .
Cc1cc(-c2ccc(C(C)C)c(S(=O)(=O)N3CCC(C)CC3)c2)on1 | 16 | 3 | -1 | 7 | 7 | 1 | . | .
Cc1ccc(NC(=O)C(C)Sc2nnc(-c3cccnc3)n2-c2ccccc2)cc1 (stereo not given) | 0 | 23* | 1 | -31 | 7 | 2 | 9 | 12
C=CCn1c(SCC(=O)N2CCc3ccccc3C2)nc2sc(CC)cc2c1=O | -6 | 17* | 3 | -2 | 0 | 4 | 7 | 12
O=[N+]([O-])c1ccc(NN=Cc2ccccc2)nc1 | . | . | . | 1 | -4 | . | . | .
Cn1c(N)c(C(=O)CSc2nc(N)cc(N)n2)c(=O)n(C)c1=O | -1 | 21* | 0 | -32 | 2 | 3 | 8 | 9
COC(=O)c1ccc(CNC(=O)c2ccccc2C(=O)NCC2(CBr)OCCO2)cc1 | . | . | . | . | 0 | . | . | .
CC(=O)N/N=C/c1cc(C(C)C)cc(/C=N/NC(C)=O)c1O | -7 | 23* | 0 | -46 | 3 | 0 | 35* | 4
CCCNC(=O)C[C@H]1CC[C@@H]2[C@H](COC[C@@H](O)CN2C(=O)c2ccccn2)O1 | . | . | . | . | -2 | . | . | .
CC(=O)Nc1nc(-c2cc([N+](=O)[O-])cs2)cs1 | 4 | -6 | 1 | -1 | -3 | -4 | . | .
